# Experimental data reported in PubChem BioAssay (EPA / NIEHS).
# The source made the active and inactive calls. The calls were made as follows: active = hit-call score of the fitted dose curve at least 0.9, where 1 is the maximum; inactive = score below 0.9.
# Tests used:
# Conditions in all cases: mRNA level, 48 h; actives raise or lower the signal
# [1] = read-out: Tumor necrosis factor receptor superfamily member 6 (Homo sapiens) (UniProt P25445); assay: LTEA_HepaRG_FAS: Life Technologies and Expression Analysis (LTEA) Assay for Fas cell surface death receptor (FAS) using HepaRG (AID 2283447)
# Method in brief: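 Differentiated HepaRG cells in serum-free induction medium were exposed 48 h to 8 half-log concentrations up to 100 uM in 0.5% DMSO, in duplicate. FAS mRNA was measured by qRT-PCR normalised to ACTB, GAPDH and POLR2A; bidirectional fit versus DMSO.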
# [2] = read-out: Fatty acid synthase (Homo sapiens) (UniProt P49327); assay: LTEA_HepaRG_FASN: Life Technologies and Expression Analysis (LTEA) Assay for Fatty Acid Synthase (FASN) using HepaRG (AID 2283448)
# Method in brief: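 FASN expression changes, up or down relative to 0.5% DMSO, were measured by qRT-PCR in human HepaRG cells after 48 h treatment with chemicals at eight concentrations (half-log steps from 100 uM).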
# [3] = read-out: Cyclin D2 (CCND2), CCND2 (gene 894); assay: LTEA_HepaRG_CCND2: Life Technologies and Expression Analysis (LTEA) Assay for Cyclin D2 (CCND2) using HepaRG (AID 2283449);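 also: CCND2 transcript measured by TaqMan qRT-PCR and normalised to three housekeeping genes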
# Method in brief: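 Chemicals in 0.5% DMSO, eight half-log concentrations from 100 uM top, were applied in duplicate for 48 h to human HepaRG cells in serum-free induction medium. CCND2 mRNA by TaqMan qRT-PCR, normalised to ACTB/GAPDH/POLR2A; bidirectional fit versus DMSO.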
# [4] = read-out: Cyclin Dependent Kinase Inhibitor 1A (CDKN1A), CDKN1A (gene 1026); assay: LTEA_HepaRG_CDKN1A: Life Technologies and Expression Analysis (LTEA) Assay for Cyclin Dependent Kinase Inhibitor 1A (CDKN1A) using HepaRG (AID 2283450)
# Method in brief: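 Read-out is CDKN1A mRNA by TaqMan qRT-PCR, normalized to three housekeeping genes and fitted in both directions against the DMSO baseline. Human HepaRG cells were treated 48 h with test chemicals up to 100 uM in half-log steps, 0.5% DMSO.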
# [5] = read-out: Cyclin D1 (CCND1), CCND1 (gene 595); assay: LTEA_HepaRG_CCND1: Life Technologies and Expression Analysis (LTEA) Assay for Cyclin D1 (CCND1) using HepaRG (AID 2283451);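 as to AC50: TaqMan qRT-PCR transcript level normalised to ACTB GAPDH and POLR2A housekeeping genes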
# Method in brief: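 HepaRG plated 48 h, medium switched to serum-free induction medium, chemicals added in duplicate (top 100 uM, half-log steps, 0.5% DMSO) for 48 h, cells lysed, RNA measured by TaqMan qRT-PCR.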
# [6] = read-out: catalase (CAT), CAT (gene 847); assay: LTEA_HepaRG_CAT: Life Technologies and Expression Analysis (LTEA) Assay for catalase (CAT) using HepaRG (AID 2283452);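 as to AC50: TaqMan qRT-PCR signal normalized to ACTB GAPDH and POLR2A housekeeping genes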
# Method in brief: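 HepaRG cells in serum-free induction medium, 0.5% DMSO vehicle, exposed 48 h in duplicate over 8 half-log concentrations from 100 uM. CAT mRNA measured by qRT-PCR, normalized to ACTB, GAPDH, POLR2A; bidirectional fit versus DMSO.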
# [7] = read-out: flavin-containing dimethylaniline monooxygenases 3 (FMO3), FMO3 (gene 2328); assay: LTEA_HepaRG_FMO3: Life Technologies and Expression Analysis (LTEA) Assay for flavin-containing dimethylaniline monooxygenases 3 (FMO3) using HepaRG (AID 2283453)
# Method in brief: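 Differentiated HepaRG cells in serum-free induction medium, exposed 48 h in duplicate to 8 half-log concentrations up to 100 uM in 0.5% DMSO. FMO3 mRNA by qRT-PCR, normalized to ACTB, GAPDH, POLR2A; bidirectional fit vs DMSO.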
# [8] = read-out: CFLAR gene, CFLAR (gene 8837); assay: LTEA_HepaRG_CFLAR: Life Technologies and Expression Analysis (LTEA) Assay for CFLAR gene using HepaRG (AID 2283455)
# Method in brief: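 Differentiated HepaRG cells in serum-free induction medium were exposed 48 h in duplicate to eight half-log concentrations up to 100 uM in 0.5% DMSO; mRNA measured by TaqMan qRT-PCR, normalized to ACTB, GAPDH, POLR2A; bidirectional fitting versus DMSO.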
# [9] = read-out: growth arrest and DNA damage 45 (GADD45A), GADD45A (gene 1647); assay: LTEA_HepaRG_GADD45A: Life Technologies and Expression Analysis (LTEA) Assay for growth arrest and DNA damage 45 (GADD45A) using HepaRG (AID 2283458)
# Method in brief: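 Cells plated and cultured 48 h, switched to serum-free induction medium, then dosed for 48 h (100 uM top, half-log dilutions, 0.5% DMSO). RNA was isolated and transcript measured by Fluidigm qRT-PCR.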
# [10] = read-out: Forkhead box O3 (FOXO3), FOXO3 (gene 2309); assay: LTEA_HepaRG_FOXO3: Life Technologies and Expression Analysis (LTEA) Assay for Forkhead box O3 (FOXO3) using HepaRG (AID 2283459)
# Method in brief: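 Differentiated human HepaRG cells, 48 h post-plating, exposed in duplicate for 48 h in serum-free induction medium; 8-point half-log series from 100 uM in 0.5% DMSO. FOXO3 mRNA by TaqMan qRT-PCR, normalized to ACTB/GAPDH/POLR2A; bidirectional fit versus DMSO.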
# [11] = read-out: ABC Transporter (ABCB1), ABCB1 (gene 5243); assay: LTEA_HepaRG_ABCB1: Life Technologies and Expression Analysis (LTEA) Assay for ABC Transporter (ABCB1) using HepaRG (AID 2283460)
# Method in brief: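 HepaRG cells exposed in duplicate for 48 h in serum-free induction medium to eight half-log concentrations up to 100 uM in 0.5% DMSO. ABCB1 mRNA quantified by qRT-PCR, normalised to ACTB, GAPDH and POLR2A; fitted bidirectionally versus DMSO.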
# [12] = read-out: growth arrest and DNA damage 45 (GADD45B), GADD45B (gene 4616); assay: LTEA_HepaRG_GADD45B: Life Technologies and Expression Analysis (LTEA) Assay for growth arrest and DNA damage 45 (GADD45B) using HepaRG (AID 2283461)
# Method in brief: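 HepaRG, ~100,000 cells/well, 48 h plating; serum-free induction medium; cpd 100 uM top, half-log x8, 0.5% DMSO, duplicate, 48 h; lysis in RLT, RNA isolation, qRT-PCR; norm ACTB/GAPDH/POLR2A; bidirectional fit vs DMSO.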
# [13] = read-out: ABC Transporter (ABCC3), ABCC3 (gene 8714); assay: LTEA_HepaRG_ABCC3: Life Technologies and Expression Analysis (LTEA) Assay for ABC Transporter (ABCC3) using HepaRG (AID 2283462)
# Method in brief: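 Human HepaRG, 48 h dosing, 8-pt half-log series from 100 uM, 0.5% DMSO vehicle, duplicates. ABCC3 mRNA by TaqMan qRT-PCR, housekeeping-normalized; bidirectional curve fit vs DMSO.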
# [14] = read-out: ABC Transporter (ABCB11), ABCB11 (gene 8647); assay: LTEA_HepaRG_ABCB11: Life Technologies and Expression Analysis (LTEA) Assay for ABC Transporter (ABCB11) using HepaRG (AID 2283463)
# Method in brief: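 Differentiated human HepaRG cells in serum-free induction medium, dosed in duplicate for 48 h. Eight-point half-log series from 100 uM in 0.5% DMSO; ABCB11 mRNA by qRT-PCR, normalized to ACTB, GAPDH, POLR2A, fitted bidirectionally versus DMSO.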
# [15] = read-out: ABC Transporter (ABCC2), ABCC2 (gene 1244); assay: LTEA_HepaRG_ABCC2: Life Technologies and Expression Analysis (LTEA) Assay for ABC Transporter (ABCC2) using HepaRG (AID 2283464)
# Method in brief: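 HepaRG, 48 h post-plating; serum-free induction medium; cpd 8-pt, 100 uM top, half-log, 0.5% DMSO, duplicate, 48 h. Readout: ABCC2 mRNA by qRT-PCR, norm. ACTB/GAPDH/POLR2A. Bidirectional fit vs DMSO baseline.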
# [16] = read-out: Broad substrate specificity ATP-binding cassette transporter ABCG2 (Homo sapiens) (UniProt Q9UNQ0); assay: LTEA_HepaRG_ABCG2: Life Technologies and Expression Analysis (LTEA) Assay for ABC Transporter (ABCG2) using HepaRG (AID 2283465)
# Method in brief: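 Differentiated HepaRG cells were exposed for 48 h in serum-free induction medium to 8 half-log concentrations, top 100 uM, in 0.5% DMSO. ABCG2 mRNA was measured by qRT-PCR, normalized to ACTB, GAPDH and POLR2A, with bidirectional fitting versus DMSO.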
# [17] = read-out: ATP-citrate lyase (ACLY), ACLY (gene 47); assay: LTEA_HepaRG_ACLY: Life Technologies and Expression Analysis (LTEA) Assay for ATP-citrate lyase (ACLY) using HepaRG (AID 2283466)
# Method in brief: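 Differentiated HepaRG cells exposed 48 h in serum-free induction medium to eight half-log concentrations up to 100 uM in 0.5% DMSO, duplicates. Transcript measured by Fluidigm TaqMan qRT-PCR, normalized to ACTB, GAPDH, POLR2A; bidirectional fit versus DMSO.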
# [18] = read-out: Forkhead box O1 (FOXO1), FOXO1 (gene 2308); assay: LTEA_HepaRG_FOXO1: Life Technologies and Expression Analysis (LTEA) Assay for Forkhead box O1 (FOXO1) using HepaRG (AID 2283456)
# Method in brief: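 Differentiated HepaRG cells, in serum-free induction medium with 0.5% DMSO, exposed 48 h in duplicate to 8-point half-log series from 100 uM. FOXO1 mRNA measured by TaqMan qRT-PCR, normalized to ACTB, GAPDH, POLR2A; bidirectional fit versus DMSO.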
# Chain of Broad substrate specificity ATP-binding cassette transporter ABCG2 (Homo sapiens) (Q9UNQ0 whole entry, looked up): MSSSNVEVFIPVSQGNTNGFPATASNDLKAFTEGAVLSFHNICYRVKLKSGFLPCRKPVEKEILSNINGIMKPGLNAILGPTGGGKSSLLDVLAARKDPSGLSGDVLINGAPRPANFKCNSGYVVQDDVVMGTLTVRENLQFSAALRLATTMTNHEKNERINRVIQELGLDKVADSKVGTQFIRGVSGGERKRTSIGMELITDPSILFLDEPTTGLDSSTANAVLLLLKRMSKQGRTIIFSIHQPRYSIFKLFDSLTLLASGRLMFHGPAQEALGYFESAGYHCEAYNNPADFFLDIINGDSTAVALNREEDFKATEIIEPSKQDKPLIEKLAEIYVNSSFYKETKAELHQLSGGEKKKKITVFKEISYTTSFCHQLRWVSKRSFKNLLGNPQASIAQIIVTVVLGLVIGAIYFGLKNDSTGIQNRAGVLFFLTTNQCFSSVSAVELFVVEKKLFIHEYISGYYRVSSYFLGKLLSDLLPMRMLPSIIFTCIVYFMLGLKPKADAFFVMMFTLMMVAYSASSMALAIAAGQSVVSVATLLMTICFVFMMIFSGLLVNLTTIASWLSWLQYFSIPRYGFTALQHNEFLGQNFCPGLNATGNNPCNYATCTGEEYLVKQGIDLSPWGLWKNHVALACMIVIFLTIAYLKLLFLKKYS
# Chain of Fatty acid synthase (Homo sapiens) (P49327 whole entry, looked up): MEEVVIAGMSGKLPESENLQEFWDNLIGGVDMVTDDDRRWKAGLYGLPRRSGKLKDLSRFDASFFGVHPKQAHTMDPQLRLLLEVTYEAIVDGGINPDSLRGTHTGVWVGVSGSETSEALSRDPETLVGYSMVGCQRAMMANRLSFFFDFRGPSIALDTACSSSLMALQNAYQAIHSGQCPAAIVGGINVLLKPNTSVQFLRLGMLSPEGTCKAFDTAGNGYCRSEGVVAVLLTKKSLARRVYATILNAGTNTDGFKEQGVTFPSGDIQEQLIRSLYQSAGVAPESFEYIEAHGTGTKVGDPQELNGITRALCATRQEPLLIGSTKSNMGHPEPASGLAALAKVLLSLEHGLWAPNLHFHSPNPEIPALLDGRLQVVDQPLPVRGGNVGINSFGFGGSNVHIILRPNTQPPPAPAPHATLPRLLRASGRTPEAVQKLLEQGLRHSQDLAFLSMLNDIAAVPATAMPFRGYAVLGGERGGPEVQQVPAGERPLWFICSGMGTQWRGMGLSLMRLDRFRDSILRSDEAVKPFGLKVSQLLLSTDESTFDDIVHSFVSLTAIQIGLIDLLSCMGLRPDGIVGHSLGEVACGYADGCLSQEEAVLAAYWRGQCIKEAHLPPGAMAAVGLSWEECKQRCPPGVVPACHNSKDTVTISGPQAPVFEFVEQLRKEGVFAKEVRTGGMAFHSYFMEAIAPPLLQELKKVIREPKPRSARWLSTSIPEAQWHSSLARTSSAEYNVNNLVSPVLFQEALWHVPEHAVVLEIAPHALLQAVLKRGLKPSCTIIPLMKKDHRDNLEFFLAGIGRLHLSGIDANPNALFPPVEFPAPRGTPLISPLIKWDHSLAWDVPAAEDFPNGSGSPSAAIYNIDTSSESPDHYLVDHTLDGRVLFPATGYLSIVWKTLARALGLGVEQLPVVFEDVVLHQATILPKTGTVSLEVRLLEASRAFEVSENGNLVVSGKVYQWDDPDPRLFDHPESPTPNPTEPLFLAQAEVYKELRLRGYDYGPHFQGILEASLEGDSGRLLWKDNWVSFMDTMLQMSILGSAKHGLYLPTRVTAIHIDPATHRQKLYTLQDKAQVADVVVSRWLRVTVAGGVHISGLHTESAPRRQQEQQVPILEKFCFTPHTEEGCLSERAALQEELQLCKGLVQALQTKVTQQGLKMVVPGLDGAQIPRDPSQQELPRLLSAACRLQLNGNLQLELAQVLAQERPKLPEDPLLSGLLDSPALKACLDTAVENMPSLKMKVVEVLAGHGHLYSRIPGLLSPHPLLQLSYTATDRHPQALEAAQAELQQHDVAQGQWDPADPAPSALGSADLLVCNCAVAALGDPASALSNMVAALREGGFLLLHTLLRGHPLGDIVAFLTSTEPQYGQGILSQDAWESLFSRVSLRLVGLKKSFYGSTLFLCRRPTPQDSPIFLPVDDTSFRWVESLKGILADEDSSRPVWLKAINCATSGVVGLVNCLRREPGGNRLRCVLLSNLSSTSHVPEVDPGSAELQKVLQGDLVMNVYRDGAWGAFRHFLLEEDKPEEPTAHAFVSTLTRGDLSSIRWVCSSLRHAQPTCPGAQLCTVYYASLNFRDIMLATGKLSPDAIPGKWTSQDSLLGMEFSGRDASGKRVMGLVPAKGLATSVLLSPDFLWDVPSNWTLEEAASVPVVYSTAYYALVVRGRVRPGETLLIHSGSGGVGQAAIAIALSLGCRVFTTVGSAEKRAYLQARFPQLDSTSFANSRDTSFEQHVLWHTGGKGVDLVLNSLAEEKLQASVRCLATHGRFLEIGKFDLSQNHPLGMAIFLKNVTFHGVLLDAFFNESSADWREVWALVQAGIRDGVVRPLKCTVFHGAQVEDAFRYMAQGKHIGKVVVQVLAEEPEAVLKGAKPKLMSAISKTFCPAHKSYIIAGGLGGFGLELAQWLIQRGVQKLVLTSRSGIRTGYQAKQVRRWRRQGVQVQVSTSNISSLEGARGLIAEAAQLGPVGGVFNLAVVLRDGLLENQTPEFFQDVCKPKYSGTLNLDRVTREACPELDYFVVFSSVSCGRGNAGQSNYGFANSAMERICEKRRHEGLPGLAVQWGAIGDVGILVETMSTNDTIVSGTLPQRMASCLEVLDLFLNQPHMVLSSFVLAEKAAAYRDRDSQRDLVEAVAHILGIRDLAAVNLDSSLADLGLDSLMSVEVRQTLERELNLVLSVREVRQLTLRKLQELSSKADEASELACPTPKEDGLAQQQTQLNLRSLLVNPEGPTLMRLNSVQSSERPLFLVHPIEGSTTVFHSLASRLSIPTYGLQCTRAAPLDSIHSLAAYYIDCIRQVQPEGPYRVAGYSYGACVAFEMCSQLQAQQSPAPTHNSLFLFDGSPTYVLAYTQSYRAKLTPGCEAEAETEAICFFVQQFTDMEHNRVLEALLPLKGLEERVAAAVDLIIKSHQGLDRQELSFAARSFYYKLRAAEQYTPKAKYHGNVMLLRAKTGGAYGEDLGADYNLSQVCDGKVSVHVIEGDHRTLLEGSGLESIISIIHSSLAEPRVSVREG
smiles,measurement,setting,value
c1ccc2c(c1)Cc1ccccc1-2,outcome,[1],inactive
same,outcome,[2],inactive
same,outcome,[3],inactive
same,outcome,[4],inactive
same,outcome,[5],inactive
same,outcome,[6],inactive
same,outcome,[7],inactive
same,outcome,[8],inactive
same,outcome,[9],inactive
same,outcome,[10],inactive
same,outcome,[11],inactive
same,outcome,[12],inactive
same,outcome,[13],inactive
same,outcome,[14],inactive
same,outcome,[15],inactive
same,outcome,[16],inactive
same,outcome,[17],inactive
OCCC(F)(F)C(F)(F)C(F)(F)C(F)(F)C(F)(F)C(F)(F)C(F)(F)C(F)(F)F,outcome,[1],inactive
same,outcome,[2],inactive
same,outcome,[3],inactive
same,outcome,[4],inactive
same,outcome,[5],inactive
same,outcome,[6],inactive
same,outcome,[7],inactive
same,outcome,[8],inactive
same,outcome,[9],inactive
same,outcome,[10],inactive
same,outcome,[11],inactive
same,outcome,[12],inactive
same,outcome,[13],inactive
same,outcome,[14],inactive
same,outcome,[15],inactive
same,outcome,[16],inactive
same,outcome,[17],inactive
NC(=O)N(O)[C@@H]1C=C[C@H](Oc2cccc(Oc3ccc(F)cc3)c2)C1,AC50,[1],67.2 µM (active)
same,AC50,[2],85 µM (active)
same,outcome,[3],inactive
same,AC50,[4],33 µM (active)
same,AC50,[5],84.1 µM (active)
same,AC50,[6],50 µM (active)
same,AC50,[7],42.7 µM (active)
same,AC50,[8],67.3 µM (active)
same,AC50,[9],64 µM (active)
same,outcome,[10],inactive
same,outcome,[11],inactive
same,outcome,[12],inactive
same,AC50,[13],21.1 µM (active)
same,AC50,[14],68 µM (active)
same,AC50,[15],82.5 µM (active)
same,AC50,[16],34.9 µM (active)
same,AC50,[17],22.7 µM (active)
Cc1cc(C)c(O)c(C)c1,outcome,[1],inactive
same,outcome,[2],inactive
same,outcome,[3],inactive
same,outcome,[4],inactive
same,outcome,[5],inactive
same,outcome,[6],inactive
same,outcome,[7],inactive
same,outcome,[8],inactive
same,outcome,[9],inactive
same,outcome,[10],inactive
same,outcome,[11],inactive
same,outcome,[12],inactive
same,outcome,[13],inactive
same,outcome,[14],inactive
same,AC50,[15],26.8 µM (active)
same,outcome,[16],inactive
same,outcome,[17],inactive
Cc1cc(CCN2CCN(c3nsc4ccccc34)CC2)cc2c1NC(=O)CC2(C)C,outcome,[1],inactive
same,AC50,[2],50 µM (active)
same,AC50,[4],76.7 µM (active)
same,outcome,[5],inactive
same,AC50,[6],73.4 µM (active)
same,AC50,[7],77.8 µM (active)
same,outcome,[8],inactive
same,outcome,[9],inactive
same,outcome,[10],inactive
same,AC50,[11],79.8 µM (active)
same,outcome,[12],inactive
same,outcome,[13],inactive
same,AC50,[14],74.7 µM (active)
same,AC50,[15],85.1 µM (active)
same,AC50,[16],32 µM (active)
same,outcome,[17],inactive
CN1CCN(c2ccccc2/C=C2\SCCN(c3ccc(Cl)c(Cl)c3)C2=O)CC1,outcome,[1],inactive
same,outcome,[2],inactive
same,outcome,[3],inactive
same,outcome,[4],inactive
same,outcome,[5],inactive
same,outcome,[6],inactive
same,AC50,[7],50 µM (active)
same,outcome,[8],inactive
same,outcome,[9],inactive
same,AC50,[10],69 µM (active)
same,outcome,[11],inactive
same,AC50,[12],50 µM (active)
same,AC50,[13],11.5 µM (active)
same,AC50,[14],22.5 µM (active)
same,outcome,[15],inactive
same,outcome,[16],inactive
same,outcome,[17],inactive
COC(=O)CCCCC(=O)OC,outcome,[1],inactive
same,outcome,[2],inactive
same,outcome,[4],inactive
same,outcome,[5],inactive
same,outcome,[6],inactive
same,outcome,[7],inactive
same,outcome,[8],inactive
same,outcome,[18],inactive
same,outcome,[9],inactive
same,outcome,[10],inactive
same,outcome,[11],inactive
same,outcome,[12],inactive
same,outcome,[13],inactive
same,outcome,[14],inactive
same,outcome,[15],inactive
same,outcome,[16],inactive
same,outcome,[17],inactive
